Where “and” joins values, the source holds several entries; their conditions need not be identical. Equal entries are not always repeated. A structure can be active in one record and inactive in another. Calls of active or inactive are those of the source. Unless noted, calls follow the shape of the dose curve; as a rule, active = well fitted curve in the direction sought with a large enough effect in the repeat runs; inconclusive = weak or mixed curves; inactive = no such curve, though single readings can be large; an effect the other way counts as inactive or inconclusive.
Columns and labels:
[1] = qHTS assay to identify small molecule antagonists of the thyroid receptor (TR) signaling pathway - cell viability counter screen (AID 743064); also: nearly all actives have a fitted effect of over 50% in size; also: potency is read from the fitted curve at half-maximal effect
In short: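 GH3.TRE-Luc cells, 4 h pre-plating; cpd + T3 1 nM final; 37 °C 23.5 h; CellTiter-Fluor 30 min; fluorescence read.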

[2] = qHTS assay to identify small molecule antagonists of the thyroid receptor (TR) signaling pathway (AID 743065); also: nearly all actives have a fitted effect of over 55% in size; also: potency is read from the fitted curve at half-maximal effect
In short: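 GH3.TRE-Luc rat pituitary cells carrying two TR response elements driving luciferase were plated for 4 h, given compound plus 1 nM T3 (final), and incubated 23.5 h at 37 C. ONE-Glo luminescence measured reporter inhibition; CellTiter-Fluor fluorescence tracked cytotoxicity.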

[3] = target: Estrogen receptor (Homo sapiens) (UniProt P03372); assay: qHTS assay to identify small molecule antagonists of the estrogen receptor alpha (ER-alpha) signaling pathway (AID 743069; active = well fitted curve in the direction sought with a large enough effect in the signal ratio in the repeat runs, not every such curve was filed as active; inconclusive = weak or mixed curves, or effect the other way; inactive = no such curve, though single readings can be large or run the other way; the % refers to the signal ratio; also: potency is read from the fitted curve at half-maximal effect)
In short: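 Estradiol-stimulated ER-alpha-UAS-bla HEK293 cells, 18 hr compound exposure at 37C. LiveBLAzer B/G substrate, 2 hr RT, fluorescence read.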

[4] = target: Estrogen receptor (Homo sapiens) (UniProt P03372); assay: qHTS assay to identify small molecule agonists of the estrogen receptor alpha (ER-alpha) signaling pathway (AID 743075; calls by dose curve;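 also: HEK293 GripTite cells with ER-alpha and UAS-driven beta-lactamase reporter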)
[5] = target: Estrogen receptor (Homo sapiens) (UniProt P03372); assay: qHTS assay to identify small molecule agonists of the estrogen receptor alpha (ER-alpha) signaling pathway using the BG1 cell line (AID 743079); settings: BG1Luc4E2 cells, ERE-luciferase agonist, 22 h; activation: at 70.3 µM (top of the series); also: nearly all actives have a fitted effect of over 20% in size; also: potency is read from the fitted curve at half-maximal effect
[6] = qHTS assay to identify small molecule antagonists of the estrogen receptor alpha (ER-alpha) signaling pathway using the BG1 cell line - cell viability counter screen (AID 743081);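 also: compound given together with 17beta-estradiol as the ER stimulus; nearly all actives have a fitted effect of over 45% in size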; also: potency is read from the fitted curve at half-maximal effect
[7] = target: Aryl hydrocarbon receptor (Homo sapiens) (UniProt P35869); assay: qHTS assay to identify small molecule that activate the aryl hydrocarbon receptor (AhR) signaling pathway (AID 743085); also: nearly all actives have a fitted effect of over 15% in size; also: potency is read from the fitted curve at half-maximal effect;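 as to activation: HG2L7.5c1 human HepG2 liver cells with stably integrated DRE-driven firefly reporter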
In short: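 Luminescence read-out: ONE-Glo reagent, 30 min at room temperature, in HG2L7.5c1 HepG2 reporter cells treated 24 h at 37C. Viability was measured beforehand by CellTiter-Fluor fluorescence after 30 min at 37C.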

[8] = qHTS assay to identify small molecule that activate the aryl hydrocarbon receptor (AhR) signaling pathway - cell viability counter screen (AID 743086); also: nearly all actives have a fitted effect of over 45% in size; also: potency is read from the fitted curve at half-maximal effect
In short: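 HepG2-AhR-luc (HG2L7.5c1) cells, 4000/well, were preincubated 5 h at 37C, exposed to compound in qHTS format for 24 hr at 37C, then given CellTiter-Fluor for 30 min; viability was read as fluorescence in the reporter wells.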

[9] = target: Peroxisome proliferator-activated receptor gamma (Homo sapiens) (UniProt P37231); assay: qHTS assay to identify small molecule antagonists of the peroxisome proliferator-activated receptor gamma (PPARg) signaling pathway (AID 743191; calls by dose curve; also: nearly all actives have a fitted effect of over 30% in size; also: potency is read from the fitted curve at half-maximal effect)
In short: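 GeneBLAzer PPARg UAS-bla HEK293H cells carrying a UAS-driven beta-lactamase reporter were plated at 3000 cells/well, preincubated 5 h at 37C, then given compound for 17 h at 37C; LiveBLAzer B/G FRET substrate was read after 1 h at room temperature.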

[10] = qHTS assay to identify small molecule antagonists of the peroxisome proliferator-activated receptor gamma (PPARg) signaling pathway - cell viability counter screen (AID 743194); also: nearly all actives have a fitted effect of over 55% in size; also: potency is read from the fitted curve at half-maximal effect
In short: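 PPARg-UAS-bla HEK293H cells were plated, rested 5 h at 37 C, then treated with compounds plus rosiglitazone (50 nM final) for 17 h at 37 C; viability was then read by CellTiter-Glo luminescence after 30 min at room temperature.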

[11] = qHTS assay for small molecule agonists of the antioxidant response element (ARE) signaling pathway - cell viability counter screen (AID 743203; calls by dose curve; also: nearly all actives have a fitted effect of over 55% in size; also: potency is read from the fitted curve at half-maximal effect)
In short: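 Seeded at 2,000 cells/well, ARE-bla HepG2 cells were incubated 5 hrs before compound addition. After 16 hrs of treatment at 37C with 5% CO2, CellTiter-Glo reagent was added and luminescence read 30 min later.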

[12] = qHTS assay for small molecule activators of the heat shock response signaling pathway - cell viability counter screen (AID 743209); also: nearly all actives have a fitted effect of over 50% in size
In short: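 First, HSE-bla HeLa cells were seeded at 1500 cells/well and kept overnight at 37 C. Next, compounds were pinned in and incubated 5 h. After the FRET substrate step, CellTiter-Glo was added and luminescence read 30 min later.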

[13] = qHTS assay to identify small molecule antagonists of the estrogen receptor alpha (ER-alpha) signaling pathway - cell viability counter screen (AID 743074; calls by dose curve;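 also: HEK293 cells carrying ER-alpha-UAS-bla reporter stimulated with 17beta-estradiol; nearly all actives have a fitted effect of over 45% in size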; also: potency is read from the fitted curve at half-maximal effect)
[14] = qHTS assay to identify small molecule antagonists of the estrogen receptor alpha (ER-alpha) signaling pathway using the BG1 cell line (AID 743080; calls by dose curve;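 also: BG1 cells stimulated with 17beta-estradiol alongside compound; nearly all actives have a fitted effect of over 25% in size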; also: potency is read from the fitted curve at half-maximal effect)
In short: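 Luminescence from a 4×ERE-luciferase reporter in BG1-Luc-4E2 cells served as read-out. Cells, pre-cultured 5 days in stripped-serum phenol-red-free medium, were exposed to compound with 17beta-estradiol co-stimulation for 21.5 h at 37 C.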

Aromatase (Homo sapiens) = Aromatase (Homo sapiens) (UniProt P11511); assay: qHTS assay to identify aromatase inhibitors (AID 743083); also: nearly all actives have a fitted effect of over 55% in size; also: potency is read from the fitted curve at half-maximal effect
[15] = qHTS assay to identify aromatase inhibitors - cell viability counter screen (AID 743084); also: potency is read from the fitted curve at half-maximal effect
[16] = target: Peroxisome proliferator-activated receptor gamma (Homo sapiens) (UniProt P37231); assay: qHTS assay to identify small molecule agonists of the peroxisome proliferator-activated receptor gamma (PPARg) signaling pathway (AID 743094; active = well fitted activation curve with a large enough effect in the signal ratio in the repeat runs, not every such curve was filed as active; inconclusive = weak or mixed curves, or effect the other way; inactive = no such curve, though single readings can be large or run the other way; the % refers to the signal ratio)
In short: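 Quantitative HTS agonist mode: stable HEK293H line with UAS-beta-lactamase reporter under PPARg control, 17 h compound exposure at 37C, fluorescence after 1 h FRET substrate loading at room temperature.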

[17] = tested on: thyroid hormone receptor (rat, GH3 cells); assay: qHTS assay to identify small molecule agonists of the thyroid receptor (TR) signaling pathway (AID 743066; calls by dose curve)
[18] = qHTS assay for small molecule activators of the heat shock response signaling pathway (AID 743210; active = well fitted activation curve with a large enough effect in the signal ratio in the repeat runs, with a control signal flat, not every such curve was filed as active; inconclusive = weak or mixed curves; the % refers to the signal ratio;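 also: HeLa cells with beta-lactamase reporter driven by heat shock elements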)
In short: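 Reporter gene assay: HeLa cells stably bearing an HSE-bla construct, compound treatment 5 h at 37 C, LiveBLAzer substrate 2.5 h at RT, fluorescence intensity.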

[19] = qHTS assay for small molecule agonists of the antioxidant response element (ARE) signaling pathway (AID 743202; active = well fitted activation curve with a large enough effect in the signal ratio in the repeat runs, not every such curve was filed as active; inconclusive = weak or mixed curves, or effect the other way; inactive = no such curve, though single readings can be large or run the other way; the % refers to the signal ratio; also: potency is read from the fitted curve at half-maximal effect)
In short: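 Compounds delivered in DMSO to ARE-bla HepG2 cells (2,000 cells/well, pre-incubated 5 h) and left 16 h at 37 C. LiveBLAzer B/G FRET substrate then added for 2 h at RT before fluorescence reading.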

Measured: Potency

Sequence of Aryl hydrocarbon receptor (Homo sapiens) (P35869 whole entry, looked up): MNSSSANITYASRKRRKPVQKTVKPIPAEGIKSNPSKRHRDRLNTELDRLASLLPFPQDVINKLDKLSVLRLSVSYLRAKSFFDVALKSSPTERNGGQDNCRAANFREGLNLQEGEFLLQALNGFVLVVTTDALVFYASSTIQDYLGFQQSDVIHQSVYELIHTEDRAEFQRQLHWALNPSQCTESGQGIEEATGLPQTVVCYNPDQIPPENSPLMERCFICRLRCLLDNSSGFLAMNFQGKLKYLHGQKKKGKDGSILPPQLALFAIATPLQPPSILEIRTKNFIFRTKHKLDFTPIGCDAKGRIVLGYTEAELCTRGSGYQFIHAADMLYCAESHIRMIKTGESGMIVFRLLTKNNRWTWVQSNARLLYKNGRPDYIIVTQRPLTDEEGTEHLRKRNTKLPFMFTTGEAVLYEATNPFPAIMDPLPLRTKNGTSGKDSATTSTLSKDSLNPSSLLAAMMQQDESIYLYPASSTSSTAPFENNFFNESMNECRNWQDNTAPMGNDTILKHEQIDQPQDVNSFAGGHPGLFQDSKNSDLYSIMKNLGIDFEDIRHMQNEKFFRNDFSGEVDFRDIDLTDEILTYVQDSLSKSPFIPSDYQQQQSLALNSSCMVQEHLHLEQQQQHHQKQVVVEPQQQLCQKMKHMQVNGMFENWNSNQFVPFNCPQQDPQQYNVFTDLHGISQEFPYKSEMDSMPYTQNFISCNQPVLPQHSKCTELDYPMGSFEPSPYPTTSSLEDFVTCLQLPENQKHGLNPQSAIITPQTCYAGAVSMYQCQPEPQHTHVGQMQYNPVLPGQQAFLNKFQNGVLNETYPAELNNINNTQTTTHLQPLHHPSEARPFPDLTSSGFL
Sequence of Aromatase (Homo sapiens) (P11511 whole entry, looked up): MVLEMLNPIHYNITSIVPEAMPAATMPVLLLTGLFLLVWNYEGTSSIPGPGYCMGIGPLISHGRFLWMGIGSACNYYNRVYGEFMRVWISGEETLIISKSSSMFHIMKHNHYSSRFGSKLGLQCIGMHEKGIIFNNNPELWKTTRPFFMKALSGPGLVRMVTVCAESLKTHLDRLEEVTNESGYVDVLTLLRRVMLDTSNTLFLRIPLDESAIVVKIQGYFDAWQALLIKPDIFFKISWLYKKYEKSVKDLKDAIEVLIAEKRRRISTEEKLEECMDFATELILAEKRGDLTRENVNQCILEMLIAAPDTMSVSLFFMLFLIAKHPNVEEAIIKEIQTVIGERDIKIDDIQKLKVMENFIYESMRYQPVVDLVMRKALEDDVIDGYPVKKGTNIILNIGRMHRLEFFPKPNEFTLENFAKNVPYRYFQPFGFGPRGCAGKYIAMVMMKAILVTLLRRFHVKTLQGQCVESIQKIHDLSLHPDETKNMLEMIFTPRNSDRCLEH
Sequence of Estrogen receptor (Homo sapiens) (P03372 whole entry, looked up): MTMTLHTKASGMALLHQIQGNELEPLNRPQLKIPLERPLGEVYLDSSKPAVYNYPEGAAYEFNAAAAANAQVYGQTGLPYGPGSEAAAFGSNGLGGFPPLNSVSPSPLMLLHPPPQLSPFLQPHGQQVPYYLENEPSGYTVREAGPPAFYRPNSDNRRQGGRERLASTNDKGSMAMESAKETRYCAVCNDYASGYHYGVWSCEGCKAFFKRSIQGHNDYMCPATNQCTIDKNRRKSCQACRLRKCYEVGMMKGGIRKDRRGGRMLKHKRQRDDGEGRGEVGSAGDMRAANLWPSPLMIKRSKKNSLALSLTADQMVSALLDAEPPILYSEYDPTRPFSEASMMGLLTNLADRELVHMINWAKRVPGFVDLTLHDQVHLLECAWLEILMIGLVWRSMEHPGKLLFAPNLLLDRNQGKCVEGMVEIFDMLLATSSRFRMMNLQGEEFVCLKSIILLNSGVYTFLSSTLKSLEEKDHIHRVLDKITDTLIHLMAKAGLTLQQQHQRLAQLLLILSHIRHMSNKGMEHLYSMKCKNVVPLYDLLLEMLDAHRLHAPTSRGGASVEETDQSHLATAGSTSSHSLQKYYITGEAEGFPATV
Sequence of Peroxisome proliferator-activated receptor gamma (Homo sapiens) (P37231 whole entry, looked up): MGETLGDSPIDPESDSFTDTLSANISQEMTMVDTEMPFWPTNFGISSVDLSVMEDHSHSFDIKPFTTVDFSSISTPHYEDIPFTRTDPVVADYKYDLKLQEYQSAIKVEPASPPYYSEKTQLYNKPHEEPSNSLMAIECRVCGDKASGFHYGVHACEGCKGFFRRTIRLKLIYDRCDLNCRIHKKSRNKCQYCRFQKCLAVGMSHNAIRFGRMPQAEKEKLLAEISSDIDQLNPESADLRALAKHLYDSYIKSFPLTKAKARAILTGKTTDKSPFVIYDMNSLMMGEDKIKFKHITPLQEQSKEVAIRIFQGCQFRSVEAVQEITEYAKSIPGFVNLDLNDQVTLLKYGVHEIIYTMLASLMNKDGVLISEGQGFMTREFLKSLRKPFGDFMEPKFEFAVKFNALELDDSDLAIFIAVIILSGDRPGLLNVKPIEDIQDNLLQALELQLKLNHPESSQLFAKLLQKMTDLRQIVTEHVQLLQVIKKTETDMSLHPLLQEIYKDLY

Cc1c(C)c2c(c(C)c1OC(=O)CCC(=O)OCCO)CC[C@@](C)(CCC[C@H](C)CCC[C@H](C)CCCC(C)C)O2
active: [1] 11.9 µM | [2] 23.7 µM | [3] 9.52 µM [inconclusive] | [9] 15 µM | [10] 33.5 µM
inactive: [4] | [5] | [6] | [7] | [8] | [11] | [12]

CN(C)CCC=C1c2ccccc2C=Cc2ccccc21
active: [1] 15 µM | [2] 26.6 µM
not listed: [3] | [9] | [17] | [18] | [19]
inactive: all other assays above

CC[C@]1(O)C[C@H]2CN(CCc3c([nH]c4ccccc34)[C@@](C(=O)OC)(c3cc4c(cc3OC)N(C=O)[C@H]3[C@@](O)(C(=O)OC)[C@H](OC(C)=O)[C@]5(CC)C=CCN6CC[C@]43[C@@H]65)C2)C1
active: [1] 0.106 µM | [2] 0.0944 µM | [14] 0.0531 µM
inactive: [17] | [6] | Aromatase (Homo sapiens) | [7] | [8] | [9] | [10] | [12] | [18]

CN1C[C@H](C(=O)N[C@]2(C)O[C@@]3(O)[C@@H]4CCCN4C(=O)[C@H](Cc4ccccc4)N3C2=O)C[C@@H]2c3cccc4[nH]cc(c34)C[C@H]21
inactive: [3] | [13] | [4] | [14] | [6] | Aromatase (Homo sapiens) | [15] | [7] | [12]
active: [1] 21.1 µM | [2] 26.6 µM | [10] 29.8 µM | [11] 29.8 µM

COc1ccccc1N1CCN(CC(O)COc2cccc3ccccc23)CC1 (configuration not stated)
active: [1] 26.6 µM | [7] 29.8 µM
inactive: [17] | [13] | [6] | Aromatase (Homo sapiens) | [15] | [8] | [16] | [10] | [11] | [12]

C[C@@H]1CC(=O)NN=C1c1ccc(NN=C(C#N)C#N)cc1
inactive: [3] | [13] | [4] | [14] | [10] | [11] | [12]
active: [1] 15 µM | [2] 13.3 µM | [6] 23.7 µM | Aromatase (Homo sapiens) 29.8 µM | [15] 26.6 µM | [7] 15 µM | [8] 26.6 µM

CC(=O)[C@H]1[C@H](C#N)C[C@H]2[C@@H]3CC=C4C[C@@H](O)CC[C@]4(C)[C@H]3CC[C@@]21C
active: [19] 33.1 µM
not listed: [2] | [3] | [5] | [9]
inactive: all other assays above

OCCN1CCN(CCCN2c3ccccc3Sc3ccc(Cl)cc32)CC1
active: [1] 3.59 µM | [2] 5.07 µM | [11] 29.8 µM
not listed: [7] | [8] | [9] | [10] | [15] | [17] | [19]
inactive: all other assays above

CC(=O)NC1(c2cccc(F)c2)CCN(CC[C@@]2(c3ccc(Cl)c(Cl)c3)CN(c3ccccc3)C(=O)CO2)CC1
inactive: [4] | [7] | [12] | [18]
active: [1] 7.72 µM | [2] 10.9 µM | [13] 39 µM | [14] 54.6 µM | [15] 48.7 µM | [8] 43.4 µM | [9] 43.8 µM | [10] 34.8 µM | [11] 19.4 µM

CCCCC(CC)COP(=O)(O)O (configuration not stated)
active: [3] 39.6 µM [inconclusive]
not listed: [2] | [7] | [9] | [16] | [19]
inactive: all other assays above

C=Cc1ccc(S(=O)(=O)O)cc1
inactive and 9.69 µM (active): [1]
23.7 µM (active) and inactive: [5]
not listed: [2] | [9] | [10] | [11] | [18] | [19]
inactive: all other assays above

O=C1CCCCCCCCCCOCCCCO1
not listed: [2] | [3] | [4] | [5] | [14] | Aromatase (Homo sapiens) | [18]
inactive: all other assays above

CC(C)C(O)(c1ccc(OC(F)(F)F)cc1)c1cncnc1 (configuration not stated)
inactive: [1] | [17] | [13] | [6] | Aromatase (Homo sapiens) | [15] | [7] | [8] | [10] | [11] | [12]

Cc1ccc2c(Br)cc(Br)c(O)c2n1
active: [1] 26.6 µM | [2] 18.8 µM | [7] 13.3 µM | [10] 23.7 µM
inactive: [13] | [6] | [8] | [11] | [12]

c1ccc2c(c1)CCc1ccccc1N2
not listed: [3] | [4] | [5] | [7] | [13] | [14] | [15]
inactive: all other assays above

O=[N+]([O-])c1cc(C2CCCCC2)c(O)c([N+](=O)[O-])c1
active: [1] 9.66 µM | [2] 3.85 µM | [3] 6.15 µM [inconclusive] | [6] 6.09 µM | Aromatase (Homo sapiens) 17.2 µM | [15] 17.2 µM | [8] 30.5 µM | [11] 24.3 µM
inactive: [4] | [7] | [12]

CC(C)C[C@H](NC(=O)[C@H](CCc1ccccc1)NC(=O)CN1CCOCC1)C(=O)N[C@@H](Cc1ccccc1)C(=O)N[C@@H](CC(C)C)C(=O)[C@@]1(C)CO1
active: [1] 0.0422 µM | [2] 0.0298 µM | [3] 0.601 µM [inconclusive] | [14] 0.188 µM | Aromatase (Homo sapiens) 0.0335 µM | [8] 0.0473 µM | [19] 0.0668 µM | [11] 3.76 µM
inactive: [6] | [7] | [12]

Source: PubChem BioAssay (Tox21)
